From PubChem BioAssay come the findings set out here.

In assay [1] the test system is Human papillomavirus type 1a protein E7 (residues 44-93). As to the kind of experiment: HPV1a E7 fragment binders on microarrays, primary screen, biochemical, small-molecule microarray, residues 44-93, 635 nm fluorescence (AID 1108).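 Further: E7 fragment applied at 1 µg/mL in TBST for 1 h at 4 C; score combines spot fluorescence with its signal to noise ratio.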 The note with it: small-molecule microarray binding, fluorescence 635 nm; higher = more signal.
Assay [2] in a line: modulators of HCV replicon luciferase signal, primary screen, HCV replication inhibitor project, Huh7 cells, luciferase reporter (AID 1109).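 Further: huh7 hepatoma cells harbouring a luciferase neomycin HCV replicon reporter; luciferase luminescence as measure of HCV replicon replication; test concentration not given here.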 To be noted: 48 h, higher = more signal. For orientation: Replicon systems follow genome replication, usually without infectious particles.
The target of assay [3] is Left-right determination factor 2 (Homo sapiens) (UniProt O00292). As to the kind of experiment: LEFTY2 binders on small-molecule microarrays, primary screen, biochemical, small-molecule microarray, 635 nm fluorescence scan (AID 1110). To be noted: LEFTY2 binding, higher = more signal.
Left-right determination factor 2 (Homo sapiens), sequence (O00292 whole entry, looked up): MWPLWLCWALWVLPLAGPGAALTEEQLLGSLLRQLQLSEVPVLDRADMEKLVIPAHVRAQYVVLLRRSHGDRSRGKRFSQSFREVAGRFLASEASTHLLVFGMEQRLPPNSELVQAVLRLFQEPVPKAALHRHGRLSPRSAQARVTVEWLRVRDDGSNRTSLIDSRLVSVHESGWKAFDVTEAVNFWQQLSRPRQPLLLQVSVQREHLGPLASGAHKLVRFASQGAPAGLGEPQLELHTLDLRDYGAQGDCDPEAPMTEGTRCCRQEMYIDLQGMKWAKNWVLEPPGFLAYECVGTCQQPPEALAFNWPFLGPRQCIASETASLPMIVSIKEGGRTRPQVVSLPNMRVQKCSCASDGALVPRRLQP
The target in assay [4] is Calmodulin-1 (Homo sapiens) (UniProt P0DP23). As to the kind of experiment: CALM1 binders on microarrays, EGTA buffer, profiling panel, biochemical, small-molecule microarray, Cy5-labelled CALM1 (AID 1111).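 Further: labelled calmodulin applied in Tris saline Tween buffer holding calcium plus EGTA and DTT.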 To be noted: Cy5-CALM1 binding fluorescence, higher = more signal.
Assay [5] has the same target. In words: calcium-bound CALM1 binders on microarrays, profiling panel, artefact control for SMM control-protein annotation, biochemical, small-molecule microarray, Cy5-labelled CALM1, plus calcium (AID 1112).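 Further: score merges spot fluorescence with signal to noise from triplicate slides.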 The note with it: Cy5-CALM1 binding fluorescence, higher = more signal.
A short description of assay [6]: small-molecule microarray binders of probe aWnt5a, primary screen, biochemical, biotinylated probe, 635/667 nm fluorescence (AID 1113).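 Further: score merges 667 nm fluorescence intensity with signal-to-noise per printed feature.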 The note with it: higher = more signal.
Assay [7] in a line: small-molecule microarray binders of probe aShh, primary screen, biochemical, biotinylated probe, 635/667 nm fluorescence (AID 1114).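 Further: probe is biotin-labelled aShh protein from a stem cell growth factor screen; measures binding of labelled protein to compounds printed on the slide; score merges feature fluorescence at 667 nm with signal-to-noise.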 The note with it: higher = more signal.
Assay [8] can be described thus: small-molecule microarray binders of probe aNog, primary screen, biochemical, biotinylated probe, 635/667 nm fluorescence (AID 1115).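 Further: probe is biotinylated aNog protein used at 0.15 µg/mL for 1 h at 4 C; z-score combines 667 nm fluorescence of each spot with its signal to noise.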 To be noted: higher = more signal.
For assay [9], the target named is Torsin-1A-interacting protein 1 (Homo sapiens) (UniProt Q5JTV8). In words: LAP1 binders from COS7 cell lysate, primary screen, small-molecule microarray, 635/667 nm fluorescence (AID 1116). The note with it: COS7-hLAP1 lysate binding, 635 nm fluorescence, higher = more signal.
Torsin-1A-interacting protein 1 (Homo sapiens), sequence (Q5JTV8 whole entry, looked up): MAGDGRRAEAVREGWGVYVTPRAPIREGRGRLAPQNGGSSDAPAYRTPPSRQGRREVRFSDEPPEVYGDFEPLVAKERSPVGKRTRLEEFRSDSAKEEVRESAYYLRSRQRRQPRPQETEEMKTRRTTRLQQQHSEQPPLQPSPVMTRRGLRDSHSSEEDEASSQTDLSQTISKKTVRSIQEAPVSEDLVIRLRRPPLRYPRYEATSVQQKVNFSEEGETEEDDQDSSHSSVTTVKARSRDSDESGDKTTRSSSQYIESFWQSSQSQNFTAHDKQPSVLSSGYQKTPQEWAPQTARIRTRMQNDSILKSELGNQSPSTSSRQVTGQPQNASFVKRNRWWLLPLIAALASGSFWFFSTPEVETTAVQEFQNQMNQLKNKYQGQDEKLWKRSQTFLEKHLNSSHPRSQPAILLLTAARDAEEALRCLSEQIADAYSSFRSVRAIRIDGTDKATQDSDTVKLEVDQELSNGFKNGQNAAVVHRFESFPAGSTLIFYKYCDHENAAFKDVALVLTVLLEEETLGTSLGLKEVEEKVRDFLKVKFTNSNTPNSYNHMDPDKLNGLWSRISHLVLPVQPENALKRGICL
For assay [10], the target named is Alpha-bungarotoxin (Bungarus multicinctus) (UniProt P60615). In words: alpha-bungarotoxin binders on microarray, profiling panel, artefact control for SMM control protein annotation, biochemical, small-molecule microarray, Alexa647 label, 635/667 nm fluorescence (AID 1117). The note with it: alpha-BTX-A647 binding fluorescence, higher = more signal.
Alpha-bungarotoxin (Bungarus multicinctus), sequence (P60615 whole entry, looked up): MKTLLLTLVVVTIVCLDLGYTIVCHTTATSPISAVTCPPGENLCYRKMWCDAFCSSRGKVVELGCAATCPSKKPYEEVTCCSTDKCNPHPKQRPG

Regarding `COc1ccc(C#Cc2ccc3c(c2)[C@]2(C(=O)N3)[C@H](C(=O)NC[C@H](O)c3ccccc3)[C@H]3C(=O)O[C@H](c4ccccc4)[C@H](c4ccccc4)N3[C@@H]2c2ccc(O)cc2)cc1`, the composite z-score was 1.43 in assay [1]; 0.559 in assay [3]; 1.04 in [4]; -0.064 in assay [5]; 0.0952 in assay [6]; 0.0723 in [7]. Further, the composite z-score in assay [8] was found to be 0.277; in assay [9], 1.06; in assay [10] it was 1.72. Also, the z-score in [2] is -1.38.
For the molecule `COC(=O)[C@@]1(Cc2ccc(F)cc2)[C@H]2c3cc(C(=O)N(C)C)n(Cc4ccc(Cl)c(C(F)(F)F)c4)c3C[C@H]2CN1C(=O)c1ccccc1`, the composite z-score was 0.199 in [1]; -0.401 in assay [3]; 2.75 in assay [4]; 1.63 in [5]; -0.101 in assay [6]; -0.0578 in [7]. For the same molecule, the composite z-score in assay [8] is -0.222; in assay [9] it was 2.41; in assay [10], 2.36. This molecule had a z-score in [2] of -2.11.
Consider `CN(C)CCCCCCNC(=O)[C@H]1C[C@H]2C(=O)N3CCC[C@H]3C(=O)N2[C@H]1c1ccc(O)cc1`, for which the composite z-score in assay [1] was 1.12; in [3], 1.44; in [4] it was -1.17; in assay [5], -2.33; in assay [6] it was -0.0598; in assay [7], 0.178. The composite z-score came out at 0.0459 in assay [8], 1.29 in [9] and 0.73 in assay [10]. For the same molecule, the z-score in [2] stood at 1.42.
`C=CCN1C(=O)[C@@]2(Cc3ccccc31)N=C(c1ccc(OCCCO)cc1)O[C@H]2c1ccccc1`: the composite z-score in assay [1] is 0.896; in assay [3] it was 0.308; in assay [4], 0.355; in [5], -0.231; in [6], 0.0458; in [7] it was 0.308. Also, the composite z-score in assay [8] worked out at 0.89; in assay [9], 0.895; in [10], 0.306. The same molecule yielded a z-score in assay [2] of -2.11.
For the molecule `O=C1C2C=CC(C(O)c3cccc4ccccc34)N(Nc3ccccc3F)C2C(=O)N1c1ccccc1` (stereo not given), the composite z-score in [1] came out at 1.45; in [3], 0.264; in assay [4], 1.84; in assay [5], 0.895; in assay [6], 0.0554; in assay [7] it was 0.14. Further, the results for the composite z-score in assay [8], in assay [9] and in [10] were 0.737, 1.4 and 2.15, respectively. The molecule further registered a z-score in assay [2] of -0.69.
Turning to `C[N+](C)(C)CCCC[C@@H]1NC(=O)[C@H]2C[C@@H](C(=O)NCCCCCCNC(=O)CS)[C@@H](c3cccc(OCCO)c3)N2C1=O`, the composite z-score in assay [1] is -1.51; in assay [3], -1.55; in assay [4] it was -0.149; in [5] it was 0.105; in assay [6], -0.202; in [7], -0.17. Besides, the figures for the composite z-score in assay [8], in assay [9] and in assay [10] were -0.175, -0.933 and -1.06, respectively. In assay [2], this molecule showed a z-score of -0.242.
Consider `CN(C)CCCCCCNC(=O)[C@@H]1C[C@@H]2C(=O)N[C@@H](Cc3ccccc3)C(=O)N2[C@@H]1c1ccc(O)cc1`, for which the composite z-score is 1.13 in assay [1]; 1.02 in [3]; -0.565 in assay [4]; -1.14 in assay [5]; -0.0425 in [6]; 0.0668 in [7]. Besides, the composite z-score in assay [8] turned out to be 0; in assay [9], 1.32; in assay [10], 2.47. In assay [2], this molecule came in with a z-score of 2.17.
For the molecule `C[N+](C)(C)CCCCNC(=O)[C@@H]1C[C@@H]2C(=O)N[C@@H](Cc3ccccc3)C(=O)N2[C@@H]1c1cccc(OCCO)c1`, the composite z-score is -1.03 in [1]; 0.633 in [3]; -0.985 in assay [4]; 0.18 in assay [5]; -0.178 in assay [6]; -0.0146 in assay [7]. Also, the composite z-score in assay [8] is -0.12; in assay [9], 0.0849; in assay [10], -0.671. In [2], this molecule registered a z-score of -0.759.
As for `COc1ccc([C@H]2OC[C@@H]3C[C@@H](Cc4ccccc4)C(=O)N32)cc1`, the composite z-score in assay [1] is -0.235; in [3] it was 0.311; in [4], -0.05; in [5] it was -0.317; in [6] it was -0.0203; in [7], -0.0146. Besides, the composite z-score is -0.0273 in assay [8], 0.53 in assay [9] and -0.429 in assay [10]. In [2], this molecule gave a z-score of -0.859.
`COc1ccc([Si](C)(C)[C@H]2[C@H](CCO)O[C@@]3(C(=O)N(Cc4ccc(N(C=O)c5ccccc5)cc4)c4ccccc43)[C@@H]2C)cc1`: the composite z-score in assay [1] was -0.2; in assay [3], -0.677; in assay [4], 0.625; in assay [5] it was 1.01; in [6] it was -0.124; in assay [7], -0.0553. The figures for the composite z-score in assay [8], in assay [9] and in [10] were -0.14, 0.34 and 0.158, respectively. Besides, in assay [2], the z-score was -4.65.
`C=C(C(=O)CC[C@@H](OC(=O)c1cccnc1)c1ccccc1OCCO)C(C)C`: the composite z-score in assay [1] was -0.139; in assay [3], 0.373; in [4], -0.948; in assay [5] it was -0.895; in assay [6] it was -0.0643; in [7], -0.0977. For the same molecule, the composite z-score in [8] is -0.247; in assay [9] it was 1.85; in assay [10], 0.593. The z-score in [2] was -2.35.
On to `C=C(/C(=C/C[C@H](OC(C)=O)c1ccc(CO)o1)c1cc(C(=O)OC)ccc1OC)C(C)C`, for which the composite z-score is -0.3 in assay [1]; -0.183 in [3]; -0.0278 in assay [4]; -0.061 in [5]; -0.0506 in assay [6]; 0.318 in assay [7]. For the same molecule, the composite z-score in [8] was 0.168; in [9], 0.0916; in assay [10] it was -0.829. The same molecule gave a z-score in assay [2] of -2.22.
Consider `COC(=O)[C@@]1(Cc2ccc(OC)cc2)[C@H]2c3cc(C(=O)N4CCCC4)n(Cc4ccc(C)c(F)c4F)c3C[C@H]2CN1C(=O)c1ccccc1`, for which the composite z-score in assay [1] is 1.48; in assay [3] it was -0.401; in assay [4], 2.14; in assay [5], 1.3; in assay [6] it was -0.0553; in assay [7] it was -0.155. Further, the composite z-score was determined as 1.65 in assay [8], 0.113 in [9] and 1.55 in [10]. Also, in assay [2], the z-score is -2.34.
Regarding `NC(=O)NCC#Cc1ccc2c(c1)[C@]1(C(=O)N2)[C@H](c2ccccc2OCCO)N2[C@H](c3ccccc3)[C@H](c3ccccc3)OC(=O)[C@H]2[C@@H]1C(=O)Nc1nc2ccccc2s1`, the composite z-score in [1] was 1.36; in assay [3], 0.0464; in assay [4], 0.873; in [5], 0.745; in assay [6], -0.0944; in [7], -0.266. Also, the composite z-score in assay [8] came out at 0.448; in assay [9] it was 0.286; in [10] it was 1.29. Further, the z-score in [2] is -0.809.
For `CCS[C@H]1[C@@H](C(=O)O)[C@H](c2ccc(C)cc2)N(S(=O)(=O)c2ccc(C)cc2)[C@@H]1CC`, the composite z-score is 1.39 in assay [1]; 0.0041 in assay [3]; 0.83 in [4]; 0.0072 in assay [5]; -0.1 in assay [6]; -0.0035 in assay [7]. Besides, the composite z-score in assay [8] stood at 1.11; in assay [9], 0.827; in [10] it was 0.834. Also, the z-score in assay [2] is 0.841.
